Targets with a hit are over-represented here; the source holds about 8,800 in all. About 0.5% of all pairs of compound and target were hits.
Tests used:
Experiment in all cases: log2 fold change, soluble protein after heating vs DMSO (PISA); higher = thermal stabilisation; K562 lysate, 10 uM; active = over 0.2 and 3.5 SD of the protein, either way, in both replicates (recomputed)
[1] = compound: NCC(=O)Nc1ccc(-n2nc(C(F)(F)F)cc2-c2ccc3c(ccc4ccccc43)c2)cc1
Method in brief: (§1)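 K562 pellets were dounce-homogenised in PBS pH 7.4 with 1 mM MgCl2, and the crude extract at 1 mg/mL protein was treated with 10 μM compound for 30 min. Aliquots were heated for 3 min across 48°C-58°C, pooled, and brought to 0.5% NP-40 at 4°C; soluble protein was the supernatant after 21,000xg for 90 min. Soluble protein was quantified by TMTpro 16plex LC-MS/MS with channel sums equalised, and reported as log2 fold change in thermal stability against DMSO controls, with values from duplicates.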

vorinostat = compound: O=C(CCCCCCC(=O)Nc1ccccc1)NO [vorinostat]
Method in brief: as §1

silmitasertib = compound: O=C(O)c1ccc2c(c1)nc(Nc1cccc(Cl)c1)c1ccncc12 [silmitasertib]
Method in brief: as §1

[2] = compound: O=C1NC(=O)C(c2cnc3ccccn23)=C1c1cn2c3c(cc(F)cc13)CN(C(=O)N1CCCCC1)CC2
Method in brief: as §1

entospletinib = compound: c1cn2cc(-c3ccc4cn[nH]c4c3)nc(Nc3ccc(N4CCOCC4)cc3)c2n1 [entospletinib]
Method in brief: as §1

Measured: log2 fold change

LUZP1 (UniProt Q86V48)
inactive: [1] 0.094 | silmitasertib 0.129 | [2] 0.022 | entospletinib -0.03
active: vorinostat -0.248

KPNA2 (UniProt P52292)
active: vorinostat -0.376
inactive: [1] -0.014 | silmitasertib 0.018 | [2] 0.009 | entospletinib 0.019

LETM1 (UniProt O95202)
UniProt O95202, sequence (O95202 whole entry, looked up): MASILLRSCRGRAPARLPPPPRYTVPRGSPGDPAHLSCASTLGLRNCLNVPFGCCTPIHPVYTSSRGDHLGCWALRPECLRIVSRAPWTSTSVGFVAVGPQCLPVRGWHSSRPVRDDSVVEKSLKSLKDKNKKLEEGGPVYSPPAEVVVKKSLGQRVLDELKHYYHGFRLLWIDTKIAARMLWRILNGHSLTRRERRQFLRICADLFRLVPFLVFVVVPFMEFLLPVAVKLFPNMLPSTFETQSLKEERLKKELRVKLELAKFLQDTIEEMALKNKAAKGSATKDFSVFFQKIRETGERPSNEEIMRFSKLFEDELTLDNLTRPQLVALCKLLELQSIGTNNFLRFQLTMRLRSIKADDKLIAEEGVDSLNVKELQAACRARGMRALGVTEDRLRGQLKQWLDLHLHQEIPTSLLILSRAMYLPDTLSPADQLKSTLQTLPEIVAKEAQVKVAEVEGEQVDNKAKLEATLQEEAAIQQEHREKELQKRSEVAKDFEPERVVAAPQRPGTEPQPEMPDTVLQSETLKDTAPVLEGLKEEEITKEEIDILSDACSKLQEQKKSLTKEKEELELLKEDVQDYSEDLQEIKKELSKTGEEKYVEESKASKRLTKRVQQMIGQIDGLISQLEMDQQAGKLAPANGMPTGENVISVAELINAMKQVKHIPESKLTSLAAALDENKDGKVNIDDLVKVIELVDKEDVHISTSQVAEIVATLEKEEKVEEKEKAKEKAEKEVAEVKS
inactive: [1] -0.041 | vorinostat 0.084 | silmitasertib -0.021 | [2] -0.006 | entospletinib 0.009

MEX3A (UniProt A1L020)
inactive: [1] -0.106

MPP1 (UniProt Q00013)
inactive: [1] 0.012 | silmitasertib 0.02 | [2] 0.024 | entospletinib 0.007
active: vorinostat -0.297

MARCHF6 (UniProt O60337)
inactive: [1] 0 | vorinostat 0.057 | silmitasertib -0.037 | [2] -0.06 | entospletinib -0.028

MACROD1 (UniProt Q9BQ69)
active: vorinostat -0.363
inactive: [1] 0.11 | silmitasertib 0.04 | [2] 0.05 | entospletinib 0.047

MAP4 (UniProt E7EVA0)
inactive: [1] -0.044 | vorinostat 0.025 | silmitasertib 0.028 | [2] 0.079 | entospletinib -0.025

KIF15 (UniProt Q9NS87)
inactive: [1] 0.017 | vorinostat -0.136 | silmitasertib 0.02 | [2] 0.004 | entospletinib -0.024

MOCS1 isoform 8 (UniProt Q9NZB8)
inactive: [1] -0.1 | vorinostat 0.06 | silmitasertib -0.018 | [2] -0.111 | entospletinib -0.051

MAP4 isoform 5 (UniProt P27816)
inactive: [1] 0.001 | vorinostat 0.359 | silmitasertib 0.074 | [2] 0.087 | entospletinib 0.063

LYRM4 (UniProt Q9HD34)
UniProt Q9HD34, sequence (Q9HD34 whole entry, looked up): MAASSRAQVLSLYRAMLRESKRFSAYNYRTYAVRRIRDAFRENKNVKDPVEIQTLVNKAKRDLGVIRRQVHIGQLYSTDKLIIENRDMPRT
inactive: [1] 0.01 | vorinostat 0.119 | silmitasertib -0.019 | [2] 0.023 | entospletinib 0.007

MAPK8 isoform 3 (UniProt P45983)
inactive: [1] 0.064 | silmitasertib 0.007 | [2] 0.038 | entospletinib -0.039
active: vorinostat -0.395

MITD1 (UniProt Q8WV92)
active: vorinostat 0.255
inactive: [1] 0.01 | silmitasertib -0.051 | [2] -0.079 | entospletinib -0.024

METTL7A (UniProt Q9H8H3)
UniProt Q9H8H3, sequence (Q9H8H3 whole entry, looked up): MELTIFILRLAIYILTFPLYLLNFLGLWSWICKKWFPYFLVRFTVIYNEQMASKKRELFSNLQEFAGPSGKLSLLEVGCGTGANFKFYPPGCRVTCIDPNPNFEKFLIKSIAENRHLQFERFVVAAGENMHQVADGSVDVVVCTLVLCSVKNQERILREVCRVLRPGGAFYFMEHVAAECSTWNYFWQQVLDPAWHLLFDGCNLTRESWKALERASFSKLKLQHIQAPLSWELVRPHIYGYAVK
inactive: [1] 0.037 | vorinostat 0.017 | silmitasertib -0.053 | [2] 0.274 | entospletinib -0.001

KRIT1 (UniProt O00522)
inactive: [1] -0.125 | vorinostat -0.046 | silmitasertib -0.013 | [2] -0.02 | entospletinib 0.012

MED17 (UniProt Q9NVC6)
inactive: [1] -0.051 | silmitasertib -0.008 | [2] -0.006 | entospletinib 0.083
active: vorinostat -0.392

KIFC3 isoform 6 (UniProt Q9BVG8)
inactive: [1] 0.03 | vorinostat -0.025 | silmitasertib -0.124 | [2] 0.119 | entospletinib -0.063

MAP2K7 isoform 4 (UniProt O14733)
inactive: [1] 0.009 | silmitasertib 0.167 | [2] -0.051 | entospletinib -0.047
active: vorinostat -1.09

MCMBP isoform 2 (UniProt Q9BTE3)
inactive: [1] -0.153 | vorinostat -0.413 | silmitasertib -0.092 | [2] 0.064 | entospletinib -0.654

KMT2A isoform 3 (UniProt Q03164)
inactive: [1] 0.046 | vorinostat 0.101 | silmitasertib 0.012 | [2] 0.066 | entospletinib -0.034

MIPEP (UniProt Q99797)
inactive: [1] 0.005 | vorinostat -0.043 | silmitasertib 0.007 | [2] -0.021 | entospletinib -0.028

MAPK14 (UniProt Q16539)
inactive: [1] -0.007 | vorinostat -0.294 | silmitasertib 0.279 | [2] 0.015 | entospletinib -0.005

MFF isoform 2 (UniProt Q9GZY8)
UniProt Q9GZY8, sequence (Q9GZY8 whole entry, looked up): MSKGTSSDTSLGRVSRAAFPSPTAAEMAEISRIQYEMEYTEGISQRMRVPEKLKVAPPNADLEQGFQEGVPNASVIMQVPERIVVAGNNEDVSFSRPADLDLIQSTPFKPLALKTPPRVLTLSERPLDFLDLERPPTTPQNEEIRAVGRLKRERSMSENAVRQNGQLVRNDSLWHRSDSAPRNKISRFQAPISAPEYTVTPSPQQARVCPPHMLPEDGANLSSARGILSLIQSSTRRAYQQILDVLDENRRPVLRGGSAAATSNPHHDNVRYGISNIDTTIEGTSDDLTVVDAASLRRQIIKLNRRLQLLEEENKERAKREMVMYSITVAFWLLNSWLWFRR
inactive: [1] 0.003 | vorinostat 0.17 | silmitasertib -0.048 | [2] 0.029 | entospletinib -0.055

MLXIP (UniProt Q9HAP2)
inactive: [1] 0.037 | silmitasertib 0.026 | [2] 0.079 | entospletinib 0.03
active: vorinostat -0.314

LYAR (UniProt Q9NX58)
UniProt Q9NX58, sequence (Q9NX58 whole entry, looked up): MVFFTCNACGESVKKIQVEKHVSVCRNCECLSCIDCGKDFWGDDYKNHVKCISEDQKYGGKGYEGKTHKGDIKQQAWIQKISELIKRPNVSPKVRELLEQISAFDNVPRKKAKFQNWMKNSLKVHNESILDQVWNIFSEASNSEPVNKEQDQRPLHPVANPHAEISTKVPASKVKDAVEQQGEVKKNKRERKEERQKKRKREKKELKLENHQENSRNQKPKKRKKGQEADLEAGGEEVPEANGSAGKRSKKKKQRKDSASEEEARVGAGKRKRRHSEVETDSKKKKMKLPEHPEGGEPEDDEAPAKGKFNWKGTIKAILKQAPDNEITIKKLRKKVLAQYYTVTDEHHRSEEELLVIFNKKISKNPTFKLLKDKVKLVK
inactive: [1] 0.011 | vorinostat 0.109 | silmitasertib 0.005 | [2] 0.001 | entospletinib 0.014

KIFC1 (UniProt Q9BW19)
inactive: [1] 0.02 | silmitasertib 0.03 | [2] -0.04 | entospletinib -0.002
active: vorinostat -0.898

MARF1 (UniProt Q9Y4F3)
UniProt Q9Y4F3, sequence (Q9Y4F3 whole entry, looked up): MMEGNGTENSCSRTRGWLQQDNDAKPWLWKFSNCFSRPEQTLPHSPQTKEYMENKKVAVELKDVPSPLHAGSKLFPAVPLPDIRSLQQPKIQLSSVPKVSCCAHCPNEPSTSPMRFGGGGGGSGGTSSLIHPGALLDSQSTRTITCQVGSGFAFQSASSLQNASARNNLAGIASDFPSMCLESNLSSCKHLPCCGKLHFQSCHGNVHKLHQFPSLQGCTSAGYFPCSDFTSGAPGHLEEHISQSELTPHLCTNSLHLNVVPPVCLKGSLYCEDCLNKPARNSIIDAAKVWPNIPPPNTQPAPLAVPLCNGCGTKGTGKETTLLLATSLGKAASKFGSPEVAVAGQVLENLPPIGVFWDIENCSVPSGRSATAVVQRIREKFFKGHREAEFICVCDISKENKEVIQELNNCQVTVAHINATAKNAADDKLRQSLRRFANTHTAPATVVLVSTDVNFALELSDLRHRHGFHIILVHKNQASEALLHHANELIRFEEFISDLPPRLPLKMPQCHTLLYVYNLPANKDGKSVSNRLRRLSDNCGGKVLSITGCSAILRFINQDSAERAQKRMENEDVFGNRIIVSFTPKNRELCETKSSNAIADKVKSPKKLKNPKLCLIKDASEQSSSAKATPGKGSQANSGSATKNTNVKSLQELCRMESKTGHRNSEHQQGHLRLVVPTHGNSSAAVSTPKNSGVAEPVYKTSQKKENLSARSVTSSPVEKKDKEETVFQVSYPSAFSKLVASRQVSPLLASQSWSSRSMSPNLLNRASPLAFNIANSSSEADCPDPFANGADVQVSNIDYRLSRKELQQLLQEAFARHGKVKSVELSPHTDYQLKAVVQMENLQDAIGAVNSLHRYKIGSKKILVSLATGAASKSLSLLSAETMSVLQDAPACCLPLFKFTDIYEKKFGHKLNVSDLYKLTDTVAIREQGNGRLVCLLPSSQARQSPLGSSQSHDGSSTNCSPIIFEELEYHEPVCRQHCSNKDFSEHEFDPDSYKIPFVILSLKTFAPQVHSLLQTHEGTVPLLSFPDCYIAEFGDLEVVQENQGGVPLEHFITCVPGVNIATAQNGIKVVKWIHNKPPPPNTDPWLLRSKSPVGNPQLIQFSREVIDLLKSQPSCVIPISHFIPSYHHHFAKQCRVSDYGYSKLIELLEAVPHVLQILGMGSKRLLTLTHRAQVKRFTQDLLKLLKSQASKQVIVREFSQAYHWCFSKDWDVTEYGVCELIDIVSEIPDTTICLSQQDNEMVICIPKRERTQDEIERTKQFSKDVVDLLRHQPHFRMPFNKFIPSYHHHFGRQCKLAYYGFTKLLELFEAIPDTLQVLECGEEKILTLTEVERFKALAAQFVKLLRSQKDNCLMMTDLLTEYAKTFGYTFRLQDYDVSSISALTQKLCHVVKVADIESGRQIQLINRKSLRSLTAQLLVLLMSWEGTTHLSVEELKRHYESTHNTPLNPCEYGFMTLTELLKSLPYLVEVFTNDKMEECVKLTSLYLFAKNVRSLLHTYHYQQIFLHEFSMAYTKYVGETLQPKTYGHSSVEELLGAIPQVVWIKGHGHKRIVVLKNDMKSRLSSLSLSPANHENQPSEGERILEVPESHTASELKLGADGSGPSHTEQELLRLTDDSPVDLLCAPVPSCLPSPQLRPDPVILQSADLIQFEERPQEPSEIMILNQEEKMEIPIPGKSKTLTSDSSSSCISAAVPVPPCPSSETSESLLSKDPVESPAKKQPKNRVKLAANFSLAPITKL
inactive: [1] 0.006 | silmitasertib 0.003 | [2] -0.045 | entospletinib 0.049
active: vorinostat -0.471

LARS (UniProt Q9P2J5)
active: vorinostat -0.399
inactive: [1] -0.021 | silmitasertib 0.052 | [2] -0.003 | entospletinib 0.012

MIF4GD isoform 3 (UniProt A9UHW6)
inactive: [1] 0.008 | silmitasertib 0.018 | [2] -0.012 | entospletinib -0.032
active: vorinostat -0.232

MANEA (UniProt Q5SRI9)
inactive: [1] 0 | vorinostat 0.217 | silmitasertib -0.103 | [2] -0.047 | entospletinib 0.055

LYSMD3 (UniProt Q7Z3D4)
inactive: [1] 0.01 | vorinostat 0.095 | silmitasertib -0.022 | [2] -0.029 | entospletinib 0.028

LAMP1 (UniProt P11279)
UniProt P11279, sequence (P11279 whole entry, looked up): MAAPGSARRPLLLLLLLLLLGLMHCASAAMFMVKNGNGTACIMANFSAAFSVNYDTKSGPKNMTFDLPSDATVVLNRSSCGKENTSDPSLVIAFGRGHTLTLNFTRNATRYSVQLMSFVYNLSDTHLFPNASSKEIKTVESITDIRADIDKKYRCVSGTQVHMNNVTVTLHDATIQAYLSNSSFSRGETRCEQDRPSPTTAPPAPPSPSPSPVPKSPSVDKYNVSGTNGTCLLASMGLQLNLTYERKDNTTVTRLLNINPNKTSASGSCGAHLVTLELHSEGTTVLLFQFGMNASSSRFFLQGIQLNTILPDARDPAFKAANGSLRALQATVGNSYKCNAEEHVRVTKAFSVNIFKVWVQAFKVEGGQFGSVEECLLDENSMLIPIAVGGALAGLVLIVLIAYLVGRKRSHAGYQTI
inactive: [1] 0.007 | vorinostat 0.095 | silmitasertib -0.009 | [2] -0.05 | entospletinib -0.004

LZTS1 (UniProt Q9Y250)
inactive: [1] 0.04 | vorinostat 0.101 | silmitasertib -0.143 | [2] 0.121 | entospletinib 0.07

MLH1 (UniProt P40692)
active: vorinostat -0.312
inactive: [1] 0.04 | silmitasertib 0.025 | [2] 0.005 | entospletinib 0.022

MRPL46 (UniProt Q9H2W6)
inactive: [1] 0.021 | vorinostat -0.21 | silmitasertib 0.155 | [2] 0.036 | entospletinib -0.049

LRRC40 (UniProt Q9H9A6)
inactive: [1] -0.005 | silmitasertib 0.027 | [2] -0.043 | entospletinib 0.02
active: vorinostat -0.315

KRR1 (UniProt Q13601)
inactive: [1] 0.013 | vorinostat 0.02 | silmitasertib 0.013 | [2] 0.101 | entospletinib 0.011

KSR1 (UniProt Q8IVT5)
inactive: [1] 0.029 | silmitasertib 0.081 | [2] 0.031 | entospletinib -0.025
active: vorinostat -0.49

KIF26A (UniProt Q9ULI4)
inactive: [1] -0.01 | vorinostat -0.178 | silmitasertib 0.068 | [2] -0.016 | entospletinib 0.057

MED14 (UniProt O60244)
active: vorinostat -0.21
inactive: [1] -0.01 | silmitasertib -0.035 | [2] 0.002 | entospletinib -0.084

MCCC1 (UniProt Q96RQ3)
inactive: [1] 0.028 | silmitasertib 0.02 | [2] -0.003 | entospletinib 0.023
active: vorinostat -0.292

MAPK6 (UniProt Q16659)
inactive: [1] -0.04 | vorinostat -0.033 | silmitasertib 0.033 | [2] 0.035 | entospletinib 0.024

LRWD1 (UniProt Q9UFC0)
inactive: [1] -0.022 | silmitasertib -0.008 | [2] -0.011 | entospletinib 0.006
active: vorinostat -0.322

MAT2B (UniProt Q9NZL9)
inactive: [1] 0.019 | vorinostat 0.103 | silmitasertib 0.005 | [2] 0.021 | entospletinib 0.024

KIF4B (UniProt Q2VIQ3)
inactive: [1] -0.035 | silmitasertib 0.027 | [2] -0.02 | entospletinib 0
active: vorinostat -0.506

MAP2K4 isoform 2 (UniProt P45985)
inactive: [1] -0.119 | vorinostat -0.216 | silmitasertib 0.023 | [2] 0.013 | entospletinib 0.028

MAP2K2 (UniProt P36507)
UniProt P36507, sequence (P36507 whole entry, looked up): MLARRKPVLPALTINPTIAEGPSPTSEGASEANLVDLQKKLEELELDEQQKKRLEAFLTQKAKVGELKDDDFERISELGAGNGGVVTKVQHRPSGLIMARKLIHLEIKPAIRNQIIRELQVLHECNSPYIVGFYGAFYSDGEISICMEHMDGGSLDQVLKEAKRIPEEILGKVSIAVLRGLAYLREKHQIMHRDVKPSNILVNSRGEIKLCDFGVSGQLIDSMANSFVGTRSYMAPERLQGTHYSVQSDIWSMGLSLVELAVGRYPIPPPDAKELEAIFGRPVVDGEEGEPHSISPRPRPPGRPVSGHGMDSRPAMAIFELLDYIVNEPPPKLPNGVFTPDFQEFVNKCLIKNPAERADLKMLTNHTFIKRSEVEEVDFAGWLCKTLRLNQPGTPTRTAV
inactive: [1] -0.031 | vorinostat -0.088 | silmitasertib 0.099 | [2] 0.032 | entospletinib 0.04

MECR (UniProt Q9BV79)
UniProt Q9BV79, sequence (Q9BV79 whole entry, looked up): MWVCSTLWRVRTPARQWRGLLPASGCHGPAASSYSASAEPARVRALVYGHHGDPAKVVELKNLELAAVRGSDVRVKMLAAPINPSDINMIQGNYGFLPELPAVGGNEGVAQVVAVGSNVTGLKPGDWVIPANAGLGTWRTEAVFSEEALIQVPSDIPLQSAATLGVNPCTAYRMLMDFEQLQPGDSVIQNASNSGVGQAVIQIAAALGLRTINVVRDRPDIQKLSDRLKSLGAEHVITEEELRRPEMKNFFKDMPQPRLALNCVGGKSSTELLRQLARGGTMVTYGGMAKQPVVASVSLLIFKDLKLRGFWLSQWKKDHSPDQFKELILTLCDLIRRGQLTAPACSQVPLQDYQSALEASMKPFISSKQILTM
inactive: [1] -0.037 | silmitasertib 0.009 | [2] -0.016 | entospletinib 0.011
active: vorinostat -0.268

METTL2A (UniProt Q96IZ6)
inactive: [1] 0.033 | silmitasertib -0.005 | [2] 0.058 | entospletinib -0.003
active: vorinostat -0.28

LAS1L (UniProt Q9Y4W2)
active: vorinostat -0.397
inactive: [1] -0.008 | silmitasertib 0.01 | [2] -0.018 | entospletinib -0.075

LAGE3 (UniProt Q14657)
UniProt Q14657, sequence (Q14657 whole entry, looked up): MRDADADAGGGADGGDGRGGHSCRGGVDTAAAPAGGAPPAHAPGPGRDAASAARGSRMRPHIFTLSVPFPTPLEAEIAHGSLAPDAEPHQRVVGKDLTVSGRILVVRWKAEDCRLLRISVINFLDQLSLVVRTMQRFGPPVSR
inactive: [1] 0.045 | vorinostat -0.085 | silmitasertib -0.016 | [2] -0.041 | entospletinib -0.043

MCMBP (UniProt Q9BTE3)
inactive: [1] -0.01 | silmitasertib 0.028 | [2] -0.013 | entospletinib -0.007
active: vorinostat -0.415

LSM8 (UniProt O95777)
UniProt O95777, sequence (O95777 whole entry, looked up): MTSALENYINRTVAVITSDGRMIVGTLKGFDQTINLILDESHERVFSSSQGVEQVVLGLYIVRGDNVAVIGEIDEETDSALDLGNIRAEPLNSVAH
inactive: [1] -0.052 | vorinostat 0.063 | silmitasertib -0.011 | [2] 0.009 | entospletinib 0.028
